# mcGAS MS inh = inhibitors of Mus musculus cyclic GMP-AMP synthase, initial high-throughput assay, cell-free, RapidFire MS | Q8C6L5 | recombinant mouse cGAS, cGAMP by RapidFire MS | inhibition, % at 12.5 µM | 130,000 tested, 0.18% active | AID 1259397, 2018;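 active means inhibition of cGAS enzyme activity at or above 60%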;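 further: enzyme stimulated by 45 bp dsDNA with ATP and GTP substrates; cGAMP share of summed cGAMP plus half ATP and half GTP signals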
# Target sequence (Q8C6L5 whole entry, looked up): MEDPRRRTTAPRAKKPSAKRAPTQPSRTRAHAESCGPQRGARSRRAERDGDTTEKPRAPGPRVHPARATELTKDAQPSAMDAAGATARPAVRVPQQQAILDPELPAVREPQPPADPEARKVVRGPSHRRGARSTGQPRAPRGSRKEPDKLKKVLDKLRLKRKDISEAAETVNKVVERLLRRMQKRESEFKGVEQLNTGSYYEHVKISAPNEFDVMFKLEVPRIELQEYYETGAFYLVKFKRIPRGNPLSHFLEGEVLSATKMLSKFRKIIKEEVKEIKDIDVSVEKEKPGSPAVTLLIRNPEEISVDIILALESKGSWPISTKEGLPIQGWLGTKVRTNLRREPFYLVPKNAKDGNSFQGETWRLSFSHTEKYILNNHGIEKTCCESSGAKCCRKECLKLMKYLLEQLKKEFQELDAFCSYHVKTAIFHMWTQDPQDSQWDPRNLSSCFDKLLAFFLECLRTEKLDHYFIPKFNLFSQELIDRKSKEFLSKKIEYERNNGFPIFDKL
# Numbers stand for hits; – = inactive; ! = repeats disagree. Only a selection was taken, and hits are over-represented in it overall.
SMILES,mcGAS MS inh
COc1ccc(/C=C2N=C(/C=C/c3cccc(Cl)c3Cl)OC\2=O)cc1,–
COc1ncccc1N(C)C(=O)c1cnc(Cc2ccccc2)s1,–
Cc1cc(-c2nnc3sc(-c4ccc5ccccc5n4)nn23)n[nH]1,–
COC(=O)C1CCCCN1C(=O)CCc1nnc(CCc2ccc(OC)cc2)o1 (stereo unspecified),–
Cc1ccccc1CN1C(=O)C(C)Sc2ccc(-c3ccco3)cc21 (stereo unspecified),–
O=C(CCc1ccco1)N1CCCC1c1ncc(-c2ccccc2Cl)[nH]1 (stereo unspecified),–
COc1ccccc1-n1cc(C(=O)N2CCCC(Nc3ccc4c(c3)OCO4)C2)cn1 (stereo unspecified),–
O=C1OC(/C=C/c2cccc(Cl)c2Cl)=NC/1=C\c1ccc([N+](=O)[O-])cc1,71
Cc1oc2ncn(C)c(=O)c2c1C(=O)Nc1cccc(COCC2CC2)c1,94
NCCn1cc(C(=O)N2CCCC3(CCNC3)C2)nn1 (stereo unspecified),–
CCCN1CCCC1C(=O)N1CCCN(Cc2nccn2C)CC1 (stereo unspecified),94
O=C(Nc1n[nH]c(=S)s1)c1cccs1,76
COCC(NC(=O)CCn1c(C)cc(C)nc1=O)c1ccccn1 (stereo unspecified),–
CC(C)NC(=O)Cn1c(CO)cnc1SCC(=O)Nc1ccccc1,–
Clc1ccc(Oc2ccnc3cc(Cl)ccc23)cc1,–
COc1cc(/C=C/c2ccc(O)c(OC)c2)ccc1O,–
NC(=O)CC(N)=S,92
Cc1cc(C(=O)N2CCCC(CNS(=O)(=O)c3cccs3)C2)c2ccc(F)cc2n1 (stereo unspecified),–
O=C(NCCN1CCCCC1)c1cc(N2CCCN3CCC[C@H]3C2)ccn1,78
CC(=O)N1CCCN(c2ccncc2N)CC1,–
CCCCC(=O)Nc1ccc(N2CCOCC2)cc1,–
COc1cc(/C=N\Nc2ncnc3nc[nH]c23)cc(Br)c1O,–
COC1CCN(c2ccc(-c3nc(Cc4ccccc4)no3)cn2)CC1,–
CCCS(=O)(=O)N1CCc2ccc(NC(=O)C3(c4ccccc4)CC3)cc2C1,–
Cn1ccnc1CN1CCCC(CCNS(C)(=O)=O)C1 (stereo unspecified),–
SMILES,mcGAS MS inh
Cc1cccc(CN2CCN(C(=O)c3n[nH]c(=O)c4ccccc34)CC2)c1,–
O=C(c1cccnc1)c1ccc(Cl)cc1Cl,–
CC(C)(C)CC(C)(C)c1ccc(OCC(=O)NNC(=O)c2ccccc2)cc1,–
CN1CCN(C2=NC(C(=O)Nc3ccccc3)CC(=O)N2)CC1 (stereo unspecified),70
O=C(O)CNC(=O)CN1C(=O)CSC1=S,–
Cc1ccc(C(N)=O)c(-c2ccc(C(C)N(C)C)cc2)n1 (stereo unspecified),–
O=C(Nc1nc(-c2ccc(Cl)s2)cs1)c1cccs1,–
Cc1nnc2sc(-c3cccc(NC(=S)NC(=O)c4cc5ccccc5o4)c3)nn12,–
COCC(=O)N1CCC(c2nc(CC3CCN(C)CC3)no2)CC1,–
CN1C(=O)CC(C(=O)Nc2ccccc2)SC1=Nc1ccc(Cl)c(C(F)(F)F)c1 (stereo unspecified),–
Oc1c(Br)cc(C=NNc2ccccn2)cc1Br,74
Cc1ccccc1OCC1=NN2C(=N)/C(=C/c3ccc4c(c3)OCO4)C(=O)N=C2S1,–
OCCC1CN(C(=S)Nc2ccccc2)CCN1Cc1ccncc1 (stereo unspecified),–
O=C(c1n[nH]c(=O)c2ccccc12)N1CCN(S(=O)(=O)c2cccc(Cl)c2)CC1,87
COc1ccccc1NS(=O)(=O)c1cc(F)ccc1F,–
COc1cc(C)c(S(=O)(=O)Nc2c(F)cccc2F)cc1OC,87
CCNC(=O)C1(C)CCN1CCC(=O)c1ccc(Br)cc1 (stereo unspecified),–
Cn1c2c(c(=O)n(C)c1=O)C(c1cccnc1)C1=C(N2)c2ccccc2C1=O (stereo unspecified),–
O=C(N/N=C1\CC2C=CCC12)c1cccnc1 (stereo unspecified),–
CSc1ccc(C2NC(C(=O)O)CS2)cc1 (stereo unspecified),–
CC1C(c2ccc(Cl)cc2)=[N+]([O-])C(C)(c2ccccc2)N1O (stereo unspecified),–
O=c1cc(-c2cc(O)c(O)c(O)c2)oc2cc(O)cc(O)c12,–
CC(C)NC1CCCN(C(=O)c2ccc(CSc3nccn3C)o2)C1 (stereo unspecified),–
COc1cccc(C(=O)NC(NC(=S)Nn2cnnc2)C(Cl)(Cl)Cl)c1 (stereo unspecified),–
O=C(NCCOc1ccccc1F)N1CCN(S(=O)(=O)c2cccc([N+](=O)[O-])c2)CC1,–
SMILES,mcGAS MS inh
CCOC(=O)c1cc(C(=O)OCC)c2c(C)cc(C)cc(C)c1-2,88
Oc1oc(-c2cccc3ccccc23)nc1C=Nc1cccc(F)c1,–
O=C(Nc1nnc(C2CC2)s1)c1cn(-c2ccc(Br)cc2)nn1,–
COc1ccc2[nH]c3c(c2c1)CN(Cc1cn[nH]c1C(=O)O)CC3,–
Cc1cc(O)c(C2=Nc3cc(C(F)(F)F)ccc3SC(c3ccc(O)c([N+](=O)[O-])c3)C2)c(=O)o1 (stereo unspecified),67
CCOC(=O)c1c(NC(=O)Cn2nc(C)c([N+](=O)[O-])c2C)sc2c1CCC(C(C)(C)C)C2 (stereo unspecified),–
CCCc1nc(CN(CC)C(=O)[C@@H]2CCC(=O)N2)no1,–
O=C1NC(=S)SC1=Cc1ccccc1Cl,–
O=C1OC(c2ccccc2)OC(=O)C1=C/C=C/c1ccccc1 (stereo unspecified),88
CN(Cc1ccccc1)c1ncccc1CNc1ncc(Cl)cn1,–
CC1CC2CCCCC2N1C(=O)Nc1nc(C2CC2)cs1 (stereo unspecified),–
CC(C)Oc1ccccc1C=C1C(=O)OC(c2ccccc2)OC1=O (stereo unspecified),–
CCN(CC)c1ccc(CNC(=O)NCC2CCOC2)cc1F (stereo unspecified),–
CSC1(CNC(=O)N2CCCC2c2cccs2)CCOCC1 (stereo unspecified),–
N#Cc1c(N)oc2c3c(c(O)cc12)C(=O)c1ccccc1C3=O,68
COC(=O)c1c(C)[nH]c(C(=O)NC(C)Cc2cccc(Cl)c2)c1C (stereo unspecified),–
CNc1cncc(-c2ccc(CO)cc2)n1,–
O=C(c1cccc2ccccc12)c1nc2c(n1O)CCCC2,–
CC1COC(c2ccccc2)(c2ccccc2)C1 (stereo unspecified),–
C/C=C/CN1CCC=C(CN2CCC(NC(=O)COC)CC2)C1,–
O=C(c1n[nH]c(C2CC2)c1Cl)N1CCN(S(=O)(=O)c2ccccc2)CC1,–
O=C(CNCCN1CCOCC1)N(Cc1ccccc1)Cc1ccco1,–
O=c1[nH]c(C2CC2)nc2ccc(-c3cccc(C(F)(F)F)c3)cc12,–
CC(C(=O)N1CCC(n2nccc2NC(=O)C(C)(C)C)CC1)N1CCCC1=O (stereo unspecified),–
COc1ccc(OCC(O)CN)cc1 (stereo unspecified),–
SMILES,mcGAS MS inh
Clc1ccc2c(Oc3ccc(Br)cc3)ccnc2c1,–
O=C1CCC2(CCN1)CCN(C(=O)c1ccc(-c3ncn[nH]3)cc1)CC2,–
Cc1nc(C(=O)N2CSCC2C(=O)NCC(F)(F)F)nn1-c1ccccc1C(C)C (stereo unspecified),–
Cc1ccc(Cl)cc1N=Cc1nc(-c2cccc3ccccc23)oc1O,83
CC(Nc1ccc(Cl)cc1Cl)C(=O)O (stereo unspecified),–
C/C(=N\NC(=O)c1ccc(C(C)(C)C)cc1)c1ccc(NC(=O)c2ccc(C)o2)cc1,–
COc1ccc(CNC(=O)C2CCN(Cc3cc4n(n3)CCCNC4)CC2)cc1,–
CCOC(=O)NNC(=O)c1cc(C)oc1C,–
CCCCC1=NN2C(=N)/C(=C/c3ccc(OS(C)(=O)=O)c(OCC)c3)C(=O)N=C2S1,–
O=C1OC(/C=C/c2cccc(Cl)c2Cl)=NC/1=C/c1ccccc1[N+](=O)[O-],–
Cc1cc(C(=O)NNC(=O)C=Cc2ccco2)c(C)o1,67
